Here are results for 44 sequences from publication PMC7819943, “Rice protein-binding microarrays: a tool to detect cis-acting elements near promoter regions in rice”.

Over roughly 35,000 sequences, “fluorescence intensity (a.u.)” has its median near 10,000; the highest 2% begin near 52,000. For the sample, the highest values were picked, then their nearest neighbours and some sequences at random.

This test deals with T1, OsWOX13 (Oryza sativa, UniProt Q5QMM3 1-267).
T1 sequence: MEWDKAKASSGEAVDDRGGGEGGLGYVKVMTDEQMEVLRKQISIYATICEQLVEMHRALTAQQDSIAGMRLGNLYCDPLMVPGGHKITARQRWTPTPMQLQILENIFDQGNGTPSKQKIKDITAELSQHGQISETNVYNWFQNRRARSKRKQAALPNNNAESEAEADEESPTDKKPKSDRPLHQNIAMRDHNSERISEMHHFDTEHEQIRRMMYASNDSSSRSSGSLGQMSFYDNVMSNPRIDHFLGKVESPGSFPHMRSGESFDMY
Kind of test: protein-binding microarray (RPBM); PBS, 2% BSA, 51.3 ng/ul salmon testes DNA, 50 uM zinc acetate, 200 nM TF, 25 C, 1 h; high values mean tight binding. To be noted: protein: recombinant; tags: N-terminal polyhistidine and DsRed monomer fusion (pET32a); label: CyDye5-dUTP incorporated in the synthesized complementary strand; 3' TTTTT single-stranded linker to array surface; dsDNA, one strand shown. The procedure, abridged: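 Binding signal is defined as the fluorescence intensity of each feature in arbitrary units, read on an Axon 4000B scanner. Transcription factors with N-terminal polyhistidine and DsRed fusions came from E. coli BL21-CodonPlus and were purified on Ni–NTA. They were incubated at 200 nM for 1 h at 25 °C on a custom Agilent array that had been made double-stranded with Cy5-dUTP, with 50 µM zinc acetate present, and the array was washed.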
On to “ACACAGCTAATTAGCTCTATGACTAAATGAATAAAATGACCGGAGTCACCTAGTGCAG”, for which the binding signal is 25800 fluorescence intensity (a.u.).

Consider “TCGTCAGGTTAATCAAGGGAGGATTGAACGAGATTTCGTGCGGAGTCACCTAGTGCAG”, for which the binding signal was 5920 fluorescence intensity (a.u.).

For the sequence “TGATCTAATCAATGACAGCGACTTGGTTCCATGTTCTTCCCGGAGTCACCTAGTGCAG”, the binding signal was 12300 fluorescence intensity (a.u.).

Take “TATTCAATAACTAAATTAATGCCTGATTTACGTTGTTCGTCGGAGTCACCTAGTGCAG”: the binding signal was 17400 fluorescence intensity (a.u.).

“TCTTAATTTCTATCAATAATTTAATTTAGCATATAATAACCGGAGTCACCTAGTGCAG”: the binding signal was 31300 fluorescence intensity (a.u.).

In the case of “ATTGATGATTTAATGAAACTAATTTGATATTGTAGATGTTCGGAGTCACCTAGTGCAG”, the binding signal is 48300 fluorescence intensity (a.u.).

Take “CCACTAACAGTCTAACAACATGATAAGGCCTCCGCAACCACGGAGTCACCTAGTGCAG”: the binding signal is 3920 fluorescence intensity (a.u.).

On to “CTAATTACGTCATGATTTGACAATGTGGTGTGGTGCTACACGGAGTCACCTAGTGCAG”, for which the binding signal was 37500 fluorescence intensity (a.u.).

Consider “TTGAGCCTAATTACGCCATGATTTGACAATGTGATGCTACCGGAGTCACCTAGTGCAG”, for which the binding signal is 40200 fluorescence intensity (a.u.).

Regarding “TGTATGCGATTTGATTAAACTTTTAAAATGTTGATTATTACGGAGTCACCTAGTGCAG”, the binding signal was 4680 fluorescence intensity (a.u.).

As for “AGCCTAATTACGCCATGATTTGACAATGTGGTGCTACAGTCGGAGTCACCTAGTGCAG”, the binding signal is 58300 fluorescence intensity (a.u.).

For the sequence “GAGCCTAATTACGCCATGATTTGACAATGTGGTGCTACAGCGGAGTCACCTAGTGCAG”, the binding signal was 39300 fluorescence intensity (a.u.).

“GATATGATATTGACACATGATATGTAATTATATATAGAGCCGGAGTCACCTAGTGCAG”: the binding signal is 11400 fluorescence intensity (a.u.).

As to “AACTAAAATTACATATGTAAATTTAGTTGATATGACATGTCGGAGTCACCTAGTGCAG”, the binding signal was 24600 fluorescence intensity (a.u.).

“ATTTGATTGACGAGGTATAGTAAAATGCGTCAACTTATGTCGGAGTCACCTAGTGCAG”: the binding signal was 63200 fluorescence intensity (a.u.).

Take “AAAATTGATATGTAATTATGACACACTTACGTCGGATATGCGGAGTCACCTAGTGCAG”: the binding signal was 64500 fluorescence intensity (a.u.).

As to “AGCCTAATTACGTCATGATTTGACAATGTAATGATACCGTCGGAGTCACCTAGTGCAG”, the binding signal was 53500 fluorescence intensity (a.u.).

Take “GCCTAATTACGCCATGATTTGATAATGTGGTGCTACAGTACGGAGTCACCTAGTGCAG”: the binding signal is 41800 fluorescence intensity (a.u.).

In the case of “TGTAAATATATTATGATTGTAGTATAACTTATATAGTATTCGGAGTCACCTAGTGCAG”, the binding signal was 10900 fluorescence intensity (a.u.).

Turning to “CCTGACATCTCTCAATCGGACGGTGGATACCACCTCACCGCGGAGTCACCTAGTGCAG”, the binding signal is 3620 fluorescence intensity (a.u.).

As to “CGGTCATCAATCTCATCAGCTACATCCCAAAGGGGAATCACGGAGTCACCTAGTGCAG”, the binding signal is 5580 fluorescence intensity (a.u.).

As for “ATTTGATTTAAAACCTCAGTTTTCGATTGAGAGAAAATATCGGAGTCACCTAGTGCAG”, the binding signal is 4350 fluorescence intensity (a.u.).

Turning to “CTGTCAATCTGCATATATCTGTCTCTCTTACTCACTAACACGGAGTCACCTAGTGCAG”, the binding signal is 8750 fluorescence intensity (a.u.).

Consider “ACTCACGCGCAATTAGCTGGTTTTGATGGGTCAGGAGGAACGGAGTCACCTAGTGCAG”, for which the binding signal is 5020 fluorescence intensity (a.u.).

As to “TGTAATTTAATTTTGCCTCCACATTTCCTGACTTTGGCCACGGAGTCACCTAGTGCAG”, the binding signal was 45700 fluorescence intensity (a.u.).

Turning to “ACGCCATGATTTGACAATGTGATGCTACAGTAAACATTTGCGGAGTCACCTAGTGCAG”, the binding signal was 23300 fluorescence intensity (a.u.).

For the sequence “ACGCCATGATTGACAATGTGATGCTACAGTAAACATTTGCCGGAGTCACCTAGTGCAG”, the binding signal is 53900 fluorescence intensity (a.u.).

Take “CCATGATTTGACAATGTGATGCTACAGTAAACATTTGCTACGGAGTCACCTAGTGCAG”: the binding signal was 42800 fluorescence intensity (a.u.).

As for “CACCATAACTAATTAACAAGCCACCTATTTCCTCTTGACACGGAGTCACCTAGTGCAG”, the binding signal was 10800 fluorescence intensity (a.u.).

Regarding “AGCCATGCATCAACACGTAATTAAGTACTAGTTGACAGTGCGGAGTCACCTAGTGCAG”, the binding signal is 4190 fluorescence intensity (a.u.).

In the case of “CGGCTAATTAATTTATATTTCTATATGTATTGACCCTGTTCGGAGTCACCTAGTGCAG”, the binding signal is 61100 fluorescence intensity (a.u.).

For “GCTAATTAATCTATTATTGATTTAGATGTATCGACCAGTTCGGAGTCACCTAGTGCAG”, the binding signal was 53500 fluorescence intensity (a.u.).

As for “TTGCTTTAACTAGCTGCTTAATTATATGTTCTTTGTATTTCGGAGTCACCTAGTGCAG”, the binding signal is 5230 fluorescence intensity (a.u.).

As to “CCGAATTTCTATTATTTCTTAATTGTATTTCTATATGGACCGGAGTCACCTAGTGCAG”, the binding signal is 7410 fluorescence intensity (a.u.).

Turning to “ATGTATTTAATTATAGATTTAATAAAATTAATCTAGTGTTCGGAGTCACCTAGTGCAG”, the binding signal was 17500 fluorescence intensity (a.u.).

As for “CACATTCAGTTCTAGATTAATTTATTTTGGATGAATGTATCGGAGTCACCTAGTGCAG”, the binding signal was 6060 fluorescence intensity (a.u.).

“AATCAATTATAACCATTTTCTATTTAATTACCTCACGCACCGGAGTCACCTAGTGCAG”: the binding signal was 25700 fluorescence intensity (a.u.).

Consider “ATATAACAGTTTATTCACAAATTATTTTCCGTTTGCAAATCGGAGTCACCTAGTGCAG”, for which the binding signal was 6830 fluorescence intensity (a.u.).

Consider “ATTGACAAGATAGATTGTTGCCCAATTTTCGAAGATGCTCCGGAGTCACCTAGTGCAG”, for which the binding signal was 42000 fluorescence intensity (a.u.).

For “AATATTGATGCTTAAATTTCTTTCGAAGATCCTATGGAAGCGGAGTCACCTAGTGCAG”, the binding signal is 3840 fluorescence intensity (a.u.).

In the case of “ATAAATTGATGCCCAATTTTCGAAGATGCTCATAGGGGTGCGGAGTCACCTAGTGCAG”, the binding signal was 52500 fluorescence intensity (a.u.).

Regarding “AATTTTCTTATGATTAGCATTTCTATTGCTATTAGATGATCGGAGTCACCTAGTGCAG”, the binding signal was 8930 fluorescence intensity (a.u.).

For the sequence “AACTGATATGTAGGGTATGATTGTAATGAAATTACGATTGCGGAGTCACCTAGTGCAG”, the binding signal is 10700 fluorescence intensity (a.u.).

On to “AACAAGATTGTGATTCATACATCTGCATCTTATTTTGTATCGGAGTCACCTAGTGCAG”, for which the binding signal was 3650 fluorescence intensity (a.u.).
